In the library only some 3.6% were active in any assay of this set; here they are far more common.
HSF1 activator: increases HSF-1 driven luciferase reporter signal. NIH3T3-HGL HSF-1 luciferase reporter, MG132, 8 h; 100% = twice DMSO control signal. AID 504408. activation, % at 9 µM. 300,000 tested, 1.7% active;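 active = mean replicate activation of at least 50% with a set share of replicates each reaching 50%; inconclusive = only one of those two conditions met; inactive = mean below 50% and too few replicates reaching it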;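 note: 0% = median of the neutral control wells and 100% = twice that signal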
TWEAK Fn14 block: blocks TWEAK-Fn14 interaction in a reporter cell assay. TWEAK-stimulated Fn14 reporter cells, luciferase luminescence, 8 h. inhibition, % at 10 µM. 360,000 tested, 2% active; in the data active = inhibition above about 50%
LMP1 NFkB inh: inhibitors of Epstein-Barr LMP1-induced NF-kappaB reporter | 350,000 tested, 0.69% active | LMP1-induced NF-kappaB luciferase reporter cells, luminescence | inhibition, % at 12.5 µM; in the data active = inhibition above about 41%; inconclusive = no clear call, values can overlap the other calls;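 note: 0% = neutral control wells and 100% = reference inhibitor control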
LGR2 inh: Drosophila LGR2 receptor signaling inhibition. HEK293 LGR2, CRE-luciferase, bursicon-stimulated, 4 h. inhibition, % at 9.99 µM. 380,000 tested, 0.35% active. AID 720647;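 active = drop in luminescence signal, shown as inhibition above about 50% in the replicate tests, limit read from the data, passing the limit was not always enough; inconclusive = probably only some replicates passing the limit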;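 note: agonist challenge used bursicon conditioned medium at about half maximal strength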
TROY signal inh: TROY signaling inhibition | Q293 LMP1-TROYcd NF-kB luciferase reporter, 4 h | inhibition, % at 10 µM | 360,000 tested, 0.98% active | AID 1347056;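 active = compounds whose plate-normalised and pattern-corrected inhibition of the luciferase reporter signal at the single screening dose is 50% or more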
HSF1 inhib: HSF1 inhibition; NIH3T3-HGL HSE-luciferase, MG132-induced, luminescence 8 h; stronger effect = lower value; activity change, negative = inhibition, % at 7.5 µM (by protocol); 300,000 tested, 0.77% active; AID 2098;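 active = more than half of replicate wells show activity change below -50%, luminescence cut by over half; inconclusive = some wells, but at most half, below -50%; inactive = no replicate well below -50%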;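 note: luciferase reports HSF-1 transcriptional activity via heat shock element; 0% = median of DMSO wells and -100% = zero luminescence signal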
* marks the source's active call; other numbers are inactive results; ? = inconclusive; . = not tested or not shown.

SMILES	HSF1 activator	TWEAK Fn14 block	LMP1 NFkB inh	LGR2 inh	TROY signal inh	HSF1 inhib
C[C@]12CC[C@H]3C(CCC4(O)CC(O)CC[C@]34C=O)C1=CC[C@H]2c1ccc(=O)oc1 (stereo partly specified)	-12.7	49.4	1.9	0.9	8.3	-0.8
CCN1[C@@H]2Cn3c(ccc(-c4cccc(C(=O)N(C)C)c4)c3=O)[C@H]1[C@@H](C(=O)OC)[C@@H]2CO	.	.	.	-2.3	.	.
O=C(Cc1ccncc1)N1CCCCN2[C@H](C1)[C@@H](c1ccc(C#CC3(O)CCCC3)cc1)[C@@H]2CO	.	.	.	-6.1	.	.
CCCOC(=O)c1ccc(-[n+]2c(-c3ccccc3)cc(-c3ccccc3)cc2-c2ccccc2)cc1	-8.0	61.8*	32.0	-4.7	24.4	-9.3
CCOC(=O)[C@]12Cc3cc(C)ccc3[C@H]1N(C1CCCCC1)C(=O)c1ccccc12	.	68.6*	.	64.4*	43.9	.
O=C(Cc1ccccc1)N1CCCCN2[C@@H](CO)[C@@H](c3ccc(-c4ccccc4)cc3)[C@@H]2C1	.	.	.	12.2	.	.
COC(=O)C1=C(c2ccc3ccccc3c2)C[C@@H]2CC[C@H]1N2C(=O)N1CCCC1	.	9.6	7.9	.	6.5	.
CC(C)=CCc1c(O)cc2c(c1O)C(=O)CC(c1ccc(O)cc1)O2 (stereo unspecified)	-4.2	35.5	-0.9	-1.7	51.9*	-3.3
CN1CCN(c2ccc3c(c2)S(=O)(=O)c2ccccc2C3=O)CC1	27.6	-21.6	-8.2	-107.9	-31.8	15.1
COc1ccc(CN2CC=C(c3ccc(F)cc3)CC2)cc1Br	-75.7	-4.9	-1.8	-1.1	6.9	-67.9*
CC(=O)OC(C)(C)/C=C/C(=O)[C@](C)(O)C1[C@H](O)C[C@@]2(C)C3CC=C4C(C[C@H](O)C(=O)C4(C)C)[C@]3(C)C(=O)C[C@]12C (stereo partly specified)	.	42.4	42.7*	.	48.6	.
O=c1oc2ccccc2c(O)c1C(c1ccc([N+](=O)[O-])cc1)c1c(O)c2ccccc2oc1=O	19.5	3.4	9.8	.	18.3	9.7
COC(=O)[C@H]1[C@H](CO)[C@H]2Cn3c(ccc(-c4ccccc4)c3=O)[C@@H]1N2C(=O)c1ccccc1F	.	.	.	9.8	.	.
CN(C)CC#Cc1ccc([C@@H]2[C@H]3CN(C(=O)Cc4ccccn4)CCCCN3[C@H]2CO)cc1	.	.	.	-10.2	.	.
CCOC(=O)[C@]12Cc3ccc(C)cc3[C@H]1N(C1CCCCC1)C(=O)c1ccccc12	.	91.9*	.	52.9*	50.5*	.
O=C(CF)NC(NC(=S)Nc1ccccc1O)C(Cl)(Cl)Cl (stereo unspecified)	53.9*	-1.2	-0.9	15.5	7.8	18.4
C/C=C/c1ccc([C@H]2[C@@H](CO)N3CCCCN(C(=O)Cc4ccncc4)C[C@@H]23)cc1	.	.	.	4.1	.	.
CCC(C)(O)C(=O)OC1C(=O)OC2CC3C(C)=CC(O)C(O)C3(C)C3C4(O)OCC23C1C(C)C4O (stereo unspecified)	.	91.8*	.	31.8	44.2	.
O=C(Cc1cccnc1)N1CCCCN2[C@H](CO)[C@@H](c3ccc(C#CC4CCCC4)cc3)[C@@H]2C1	.	.	.	0.3	.	.
CCc1ccc(-c2nn(Cc3ccccc3)cc2C=O)cc1	101.8*	-18.0	-24.7	-113.9	-22.6	60.4
Cc1ccccc1-c1ccc([C@@H]2[C@H]3CN(C(=O)Cc4ccccn4)CCCCN3[C@H]2CO)cc1	.	.	.	4.8	.	.
COC(=O)[C@@H]1[C@@H](CO)[C@@H]2Cn3c(ccc(-c4ccccc4F)c3=O)[C@H]1N2	.	.	.	-13.3	.	.
Cc1cc(C)cc(N2C(=O)NC(=O)/C(=C/c3cccn3-c3ccc(Cl)cc3)C2=O)c1	29.0	103.7*	-10.4	?	69.2*	11.0
NC(=O)c1cn(C2OC(CO)C(O)C2O)c2ncnc(N)c12 (stereo unspecified)	-64.3	89.1*	80.7*	71.4*	40.3	-66.2*
C[C@H]1CN([C@@H](C)CO)C(=O)c2c(c3ccccc3n2C)-c2ccccc2CO[C@H]1CN(C)C(=O)Oc1ccccc1	.	.	.	-5.2	.	.
SMILES	HSF1 activator	TWEAK Fn14 block	LMP1 NFkB inh	LGR2 inh	TROY signal inh	HSF1 inhib
CS(=O)(=O)NCc1nnc2n1-c1ccc(Cl)cc1C(c1ccccc1)=NC2	1.2	10.9	-4.3	-4.0	-20.9	2.6
CCC(COC(=O)NC)NC(=O)Oc1cccc(C)c1 (stereo unspecified)	-1.1	33.2	0.0	-2.6	7.0	-1.2
COC(=O)C1=C(c2ccc(-c3ccccc3)c(F)c2)C[C@@H]2CC[C@H]1N2C(=O)N1CCC(O)CC1	.	8.2	18.0	-5.2	12.8	.
CC1CCC/C=C/C2CC(O)CC2C(O)/C=C/C(=O)O1 (stereo unspecified)	-41.7	76.0*	-171.8	.	-54.5	-33.6
Nc1ccc(C2(c3ccc(N)cc3)c3ccccc3-c3ccccc32)cc1	0.3	82.5*	2.6	11.6	28.1	1.3
COCCCNC(=O)c1c(N)n(Cc2ccco2)c2nc3ccccc3nc12	114.9*	18.9	.	4.8	6.2	80.6
OC[C@H]1Nc2ccc(C#Cc3cccnc3)cc2[C@H]2NCC[C@H]21	.	.	.	12.9	.	.
C[C@H](CO)N1C[C@H](C)[C@H](CN(C)C(=O)Oc2ccccc2)OCc2ccccc2-c2c(n(C)c3ccccc23)C1=O	.	.	.	3.3	.	.
O=c1[nH]c2ccccc2n1C1CCN(C(c2cc3ccccc3o2)c2nnnn2-c2ccc3c(c2)OCCO3)CC1 (stereo unspecified)	.	78.3*	.	95.9*	66.6*	.
Clc1ccc(C(c2ccc(Cl)cc2)n2cc[n+](CC(OCc3ccc(Cl)cc3Cl)c3ccc(Cl)cc3Cl)c2)cc1 (stereo unspecified)	.	76.7*	0.2	86.6*	79.5*	.
Cc1ccc2nc3c(cc2c1)CC1(C(=O)N(C)C(=O)N(C)C1=O)C1CCCCN31 (stereo unspecified)	81.2*	-7.3	-12.1	.	-0.3	37.7
COc1ccc(CCNCc2ccc(C)s2)cc1OC	5.1	0.0	7.0	2.3	-19.0	-11.7
COC(=O)C1=C(c2ccc(F)cc2OCc2ccccc2)C[C@@H]2CC[C@H]1N2C(=O)N1CCC(O)(c2ccc(Cl)cc2)CC1	.	55.8*	-2.9	8.1	-1.8	.
CC(C)CC(NC(=O)C1CCCCC1)C(=O)N1CCC2(CC1)OCCO2 (stereo unspecified)	13.1	6.6	1.1	.	-0.7	1.2
COCCN1C(=O)/C(=C/c2c(OC)cc(OC)cc2OC)C(=O)N(c2ccccc2)C1=O	-11.7	69.9*	-7.6	-1.8	12.9	-2.8
COc1ccc(-n2c(/C=C/c3ccc(O)c(O)c3)nc3ccccc3c2=O)cc1	6.3	17.0	-2.6	9.0	-4.7	2.4
C[C@H]1[C@@H](OS(=O)(=O)O)C[C@@H]2C[C@H]([C@@H](O)c3cc(=O)[nH]c(=O)[nH]3)NC3=NC[C@H]1N32	.	59.6*	71.8*	.	24.9	.

Screening data (PubChem BioAssay)
